A selection: hits, their analogues and other compounds. The true share with any hit is near 3.3%.
FAK blocker = FAK kinase inhibitors, primary screen, biochemical. Focal adhesion kinase 1 (Homo sapiens), Q05397. biochemical FAK kinase activity assay. inhibition, %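 (tested at 7 µM)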. 97,000 compounds, 0.84% hits. AID 727, 2007; in the data active means inhibition above about 19%;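 further: 0% = DMSO and 100% = reference compound high control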
Target sequence (Q05397 whole entry, looked up): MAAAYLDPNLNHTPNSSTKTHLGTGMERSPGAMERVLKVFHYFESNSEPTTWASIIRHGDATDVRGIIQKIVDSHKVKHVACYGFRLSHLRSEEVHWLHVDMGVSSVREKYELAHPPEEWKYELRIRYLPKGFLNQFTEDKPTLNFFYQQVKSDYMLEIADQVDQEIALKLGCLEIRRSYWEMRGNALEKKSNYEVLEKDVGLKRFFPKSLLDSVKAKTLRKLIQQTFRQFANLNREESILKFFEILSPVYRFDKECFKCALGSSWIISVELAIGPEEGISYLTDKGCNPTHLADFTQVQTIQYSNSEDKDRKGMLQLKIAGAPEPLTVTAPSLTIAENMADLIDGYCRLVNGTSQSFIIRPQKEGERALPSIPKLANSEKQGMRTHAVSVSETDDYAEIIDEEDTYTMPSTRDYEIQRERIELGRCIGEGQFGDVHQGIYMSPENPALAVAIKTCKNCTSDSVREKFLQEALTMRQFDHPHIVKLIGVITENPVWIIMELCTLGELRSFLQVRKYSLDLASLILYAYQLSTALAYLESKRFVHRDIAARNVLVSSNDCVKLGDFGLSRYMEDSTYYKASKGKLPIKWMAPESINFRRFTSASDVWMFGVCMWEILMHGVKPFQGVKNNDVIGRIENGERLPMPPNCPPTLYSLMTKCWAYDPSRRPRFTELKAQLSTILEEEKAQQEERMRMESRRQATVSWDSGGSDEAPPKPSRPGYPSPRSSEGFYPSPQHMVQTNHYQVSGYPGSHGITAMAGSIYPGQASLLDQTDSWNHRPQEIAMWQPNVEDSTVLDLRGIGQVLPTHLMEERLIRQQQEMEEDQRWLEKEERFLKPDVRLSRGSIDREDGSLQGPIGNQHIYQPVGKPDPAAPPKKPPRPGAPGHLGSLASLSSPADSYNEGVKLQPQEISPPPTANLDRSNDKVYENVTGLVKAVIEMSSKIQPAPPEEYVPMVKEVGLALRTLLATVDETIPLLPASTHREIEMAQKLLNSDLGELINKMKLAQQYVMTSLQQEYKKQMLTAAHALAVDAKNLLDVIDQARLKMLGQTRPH
ERb SRC1 inh = inhibitors of ERβ-SRC1 coactivator interaction, primary screen, biochemical, TR-FRET, ERβ LBD, SRC-1 peptide; Estrogen receptor beta (Homo sapiens), Q92731; TR-FRET ER-beta LBD / SRC1-Cy5 peptide binding; receptor agonist-loaded with 1 µM estradiol; inhibition, % at 25.6 µM; 86,000 compounds, 1.3% hits; AID 633, 2007;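 active means compounds whose percent inhibition of the receptor-coactivator binding signal exceeds about 50% in the single-dose screen, limit read from the data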;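 further: 0% = receptor plus peptide wells without compound and 100% = peptide-only wells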
ERa coact pot = enhancers of ERα–SRC-1 coactivator binding, primary screen, biochemical, TR-FRET, ERα LBD, low estradiol; Estrogen receptor (Homo sapiens), P03372; TR-FRET ERalpha-LBD/SRC-Cy5 coactivator binding, 2 h; 100 = basal binding, no effect; coactivator binding (% of control), % at 25.6 µM; 86,000 compounds, 1.3% hits; AID 639, 2007; in the data active means activity above about 200%;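 further: binding measured in presence of low estradiol as agonist stimulus; 0% = peptide alone without receptor and 100% = receptor with peptide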
Smad3 inh = Smad3/FoxH1 peptide binding inhibitors, primary screen, biochemical, TR-FRET. Mothers against decapentaplegic homolog 3 (Homo sapiens), P84022. TR-FRET Smad3/Dy647-FoxH1 peptide binding, europium anti-His. inhibition, % at 25 µM. 88,000 compounds, 0.29% hits;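 active means compounds that reduce the energy-transfer binding signal between the protein and its labelled peptide by more than half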;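 further: 0% = Smad3 plus labelled peptide maximal FRET and 100% = peptide-only background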
ERa coact inh = ERα–SRC-1 coactivator interaction inhibitors, primary screen, biochemical, TR-FRET, ERα LBD, estradiol-bound; Estrogen receptor (Homo sapiens), P03372; TR-FRET ER-alpha LBD / SRC-1 peptide; inhibition, % at 25.6 µM; 86,000 compounds, 1.7% hits; in the data active means inhibition above about 50%;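 further: 0% = receptor plus peptide control and 100% = peptide only without receptor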
The depositor's hits bear a star; [ ] = dose if it differs, or a comment.

How did NC[C@@H](O)CSCc1ccc(Cl)cc1 do in these assays?
Smad3 inh: 1.3

Results for O=C(CSc1ccc(Cl)cc1)c1ccco1 ?
FAK blocker: 8.7; ERb SRC1 inh: 80.6*; ERa coact pot: 76.3; Smad3 inh: -7.5; ERa coact inh: 80.4*[fluorescence artefact?]

What do the screens show for `Nc1c(C(=O)c2cccs2)oc2ccccc12`?
FAK blocker: 2.9; ERb SRC1 inh: -4.4; ERa coact pot: 258.8*[fluorescence artefact?]; Smad3 inh: -3.0; ERa coact inh: -14.7

How did O=C(O)CCCNc1cc(N2CCC3(CC2)OCCO3)c2noc3c2c1C(=O)c1ccccc1-3 do in these assays?
FAK blocker: 0.6; ERb SRC1 inh: 87.7*[fluorescence artefact?]; ERa coact pot: 41.1; Smad3 inh: 98.2*[fluorescence artefact?]; ERa coact inh: 27.2

How did CC1=NCC[N@@+]1(CCc1ccccc1)Cc1ccccc1 do in these assays?
Smad3 inh: 9.3

What do the screens show for `Cc1cccc(-c2nnc3n2N=C(c2ccc(Br)cc2)CS3)c1`?
ERb SRC1 inh: 38.0; ERa coact pot: 297.1*; Smad3 inh: 16.3; ERa coact inh: 55.7*[fluorescence artefact?]

Results for C[C@@]12CC[C@H]3c4ccc(O)cc4CC[C@@H]3[C@H]1CC[C@H]2OP(=O)(O)O ?
Smad3 inh: 15.8

What do the screens show for `Nc1ccc2nc(-c3ccccn3)[nH]c2c1`?
FAK blocker: 7.5; ERb SRC1 inh: 76.2*[fluorescence artefact?]; ERa coact pot: 11.5; Smad3 inh: 1.1; ERa coact inh: 96.5*[fluorescence artefact?]

How did CCc1ccccc1NS(=O)(=O)c1ccc2[nH]cc(C(=O)NCC3CCCO3)c(=O)c2c1 (stereo not given) do in these assays?
FAK blocker: -0.1; ERb SRC1 inh: 30.7; ERa coact pot: 22.1; Smad3 inh: 5.4; ERa coact inh: 64.7*

What do the screens show for `O=C(c1sc2ccccc2c1Cl)N(Cc1cccs1)C1CCS(=O)(=O)C1` (stereo not given)?
FAK blocker: -4.4; ERb SRC1 inh: 4.4; ERa coact pot: 89.2; Smad3 inh: -13.1; ERa coact inh: 57.5*[fluorescence artefact?]

Results for CCOC(=O)Cc1c(C)nc2c(-c3ccc(Cl)cc3)c(C)[nH]n2c1=O ?
FAK blocker: -3.4; ERb SRC1 inh: 17.6; ERa coact pot: 247.7*[fluorescence artefact?]; Smad3 inh: 10.7; ERa coact inh: 32.3

What do the screens show for `COc1ccc(Nc2nnc(SCc3cc(=O)n4ccsc4n3)s2)cc1`?
FAK blocker: 4.3; ERb SRC1 inh: 52.1*; ERa coact pot: 51.9; Smad3 inh: 32.9; ERa coact inh: 76.4*[fluorescence artefact?]

Results for O=C1CCC(c2ccccc2)=NN1c1nc2ccccc2s1 ?
Smad3 inh: 18.3

Results for O=C(NC(=O)c1ccc(Cl)cc1)Nc1cc(N2CCCCC2)ncn1 ?
FAK blocker: 1.0; ERb SRC1 inh: 65.4*[fluorescence artefact?]; ERa coact pot: 243.4*; Smad3 inh: 8.5; ERa coact inh: 72.1*[fluorescence artefact?]

How did O=S(=O)(O)n1ccnc1 (tested in a mixture with another compound) do in these assays?
Smad3 inh: 2.4

Results for O=C(Nc1cccc(NC(=O)c2ccc(-c3ccc(Br)cc3)o2)c1)c1ccco1 ?
FAK blocker: 1.9; ERb SRC1 inh: 22.3; ERa coact pot: 108.0; Smad3 inh: 10.1; ERa coact inh: 71.1*[fluorescence artefact?]

Results for CC(NC(=O)c1ccccc1NC(=O)CSc1nnnn1C)c1ccccc1 (stereo not given) ?
FAK blocker: -0.9; ERb SRC1 inh: 0.2; ERa coact pot: 105.7; Smad3 inh: 2.3; ERa coact inh: -3.9

Results for N=c1c(-c2nc3ccccc3[nH]2)cc(C(=O)c2cccs2)nn1-c1ccc(Cl)cc1 ?
FAK blocker: 10.5; ERb SRC1 inh: 52.5*; ERa coact pot: 28.9; Smad3 inh: -5.6; ERa coact inh: 89.7*[fluorescence artefact?]

Results for CCNC(=O)CC1C(=O)N(c2ccccc2)C(=O)N1CCc1ccc(OC)cc1 (stereo not given) ?
FAK blocker: -4.2; ERb SRC1 inh: -12.0; ERa coact pot: 161.7; Smad3 inh: -13.2; ERa coact inh: -15.5

What do the screens show for `O=C(CSc1nc2c(cnn2-c2ccccc2)c(=O)[nH]1)c1ccc(Cl)cc1`?
FAK blocker: 9.7; ERb SRC1 inh: 8.5; ERa coact pot: 329.2*; Smad3 inh: 3.9; ERa coact inh: 13.8

How did CN(CC(=O)Nc1sccc1C#N)C1CCCCC1 do in these assays?
FAK blocker: 11.7; ERb SRC1 inh: 60.1*[fluorescence artefact?]; ERa coact pot: 36.2; Smad3 inh: -11.2; ERa coact inh: 79.2*[fluorescence artefact?]

Results for Cc1cc(C)cc(N(CC(=O)O)S(=O)(=O)c2c(C)noc2C)c1 ?
FAK blocker: -1.6; ERb SRC1 inh: -1.8; ERa coact pot: 105.2; Smad3 inh: 8.8; ERa coact inh: -8.7

Results for CC(NC(=O)Cn1c(=O)oc2cc(S(=O)(=O)N3CCCC3)ccc21)c1ccccc1 (stereo not given) ?
FAK blocker: 1.3; ERb SRC1 inh: 4.6; ERa coact pot: 103.8; Smad3 inh: -11.2; ERa coact inh: 5.7

Results for COc1cccc(-n2nnnc2SCC(=O)Nc2ccc(C(C)=O)cc2)c1 ?
FAK blocker: -1.7; ERb SRC1 inh: 30.1; ERa coact pot: 332.1*; Smad3 inh: -15.0; ERa coact inh: 32.7

What do the screens show for `O=C1CN(C(=O)c2ccccc2F)c2ccccc2N1`?
FAK blocker: 1.1; ERb SRC1 inh: 0.1; ERa coact pot: 157.3; Smad3 inh: 9.2; ERa coact inh: -7.4

How did CC(C)N(C(=O)CSc1nc2ccccc2n1Cc1ccc(F)cc1)C(C)C do in these assays?
FAK blocker: -1.2; ERb SRC1 inh: -20.8; ERa coact pot: 88.7; Smad3 inh: 10.2; ERa coact inh: -1.1

What do the screens show for `O=C(Cc1cn2ccsc2n1)OCc1nc2ccccc2s1`?
FAK blocker: 4.3; ERb SRC1 inh: 63.6*[fluorescence artefact?]; ERa coact pot: 36.9; Smad3 inh: 11.8; ERa coact inh: 64.0*

What do the screens show for `Nc1c(C(O)(C(F)(F)F)C(F)(F)F)ccc2ccccc12`?
FAK blocker: -1.8; ERb SRC1 inh: -0.9; ERa coact pot: 285.8*[fluorescence artefact?]; Smad3 inh: -8.8; ERa coact inh: -10.0

Results for Cc1ccc(S(=O)(=O)N2CCN(c3nc4ccccc4nc3-n3nc(C)cc3C)CC2)cc1 ?
FAK blocker: -8.9; ERb SRC1 inh: -9.0; ERa coact pot: 185.3; Smad3 inh: 1.8; ERa coact inh: 8.7

How did CC(=O)[C@]1(O)CC[C@@H]2[C@H]3C[C@@H](C)C4=CC(=O)CC[C@@]4(C)[C@@H]3[C@@H](O)C[C@]21C do in these assays?
Smad3 inh: 34.5

How did CCC1=NN2C(=N)/C(=C\c3ccc(SCc4ccco4)o3)C(=O)N=C2S1 do in these assays?
FAK blocker: -1.8; ERb SRC1 inh: 74.9*; ERa coact pot: 36.5; Smad3 inh: 9.1; ERa coact inh: 74.6*

What do the screens show for `Cc1cc(N2CCC(C)CC2)nc2cccc(O)c12`?
FAK blocker: -2.3; ERb SRC1 inh: -3.1; ERa coact pot: 550.2*[fluorescence artefact?]; Smad3 inh: 1.0; ERa coact inh: -11.4
